# Data reported in PubChem BioAssay AID1347041 (National Center for Advancing Translational Sciences (NCATS), 2019).
# Several values for one entry are separate records, joined by “and”; a condition that tells them apart may be missing. Equal entries are not always repeated. Out of some 480,000 compounds screened, about 740 (0.15%) were called active. The sample holds actives, similar compounds and a random draw of the others, so the mix is not that of the screen. Rule as the data show it: active = activity change below about -30%; inconclusive = mostly about -25% to -30%; inactive = weaker than that. Some structures have more than one record in an assay (separate samples or runs), and their calls can disagree.
# Target: L-lactate dehydrogenase A chain (Homo sapiens) (UniProt P00338)
# Assay: qHTS assay for inhibitors of human lactate dehydrogenase;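 also: values are at about 110 or 230 µM; plate controls were DMSO wells for no effect and wells without enzyme for full effect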
# Details: purified LDHA, NADH/diaphorase-resazurin fluorescence; stronger effect = lower value
# Description: LDH is a key glycolytic enzyme that catalyzes the final step in the glycolytic pathway, reducing pyruvate to lactate and regenerating NAD+ equivalents necessary for continued glycolysis. LDHA has been linked to the carcinogenesis and malignancy in numerous forms of cancers and many other diseases. Consequently, both pharma and academia have invested in significant research efforts to identify small molecule therapeutics. Such attempts have been stalled or abandoned due to limited success in discovering potent and drug-like inhibitors that can be utilized to validate LDHA in vivo as a drug target, a necessary step toward advancing such a molecule towards the clinic Towards this goal we designed and performed a quantitative high-throughput screening (qHTS) campaign to discover novel compounds that are potent inhibitors of LDHA enzyme activity and cancer cell line growth.
# The assay was optimized to 1536-well plates. Briefly, 3 µL of human lactate dehydrogenase 5 (#A38558H, Meridian Life Science, Inc., Memphis, TN) in LDH assay buffer (200 mM Tris HCl pH 7.4, 100 microM EDTA and 0.01% Tween-20) was added to a black solid bottom 1536-well assay plate (Greiner Bio-One) using a BioRAPTR FRD dispenser (Beckman Coulter, Brea, CA). A 1536-well pintool dispenser outfitted with 20 nL pins (Wako Automation, San Diego, CA) was used to transfer 23 nL of DMSO-solubilized compound (both library and vehicle controls) to each 1536-well assay plate. Following compound transfer, 1 µL of substrate solution containing NADH and sodium pyruvate (Sigma-Aldrich, St. Louis, MO) in LDH assay buffer was dispensed via BioRAPTR FRD to initiate the reaction. Final concentrations in the 4 microL reaction volume were 2 nM LDHA enzyme, 0.06 mM NADH and 0.2 mM sodium pyruvate. Following a 5 minute incubation period at room temperature, 1 µL of detection reagent (C. kluyveri diaphorase (Sigma-Aldrich) and resazurin sodium salt (Sigma-Aldrich) in LDH assay buffer) was added to a total volume of 5 µL. Final concentrations of detection reagents were 0.133 mg/mL diaphorase and 37 µM resazurin. Plates were immediately transferred to a ViewLux microplate imager (PerkinElmer, Waltham, MA), and any resulting resorufin fluorescence was measured (ex540, em590 nm) at 0 and 20 minutes. Fluorescence was normalized using enzyme-free and DMSO-treated control wells on each plate.
row,Structure (SMILES),activity change
1,CN(C(=O)c1cnc(N2CCOCC2)c2ccccc12)C1CCCCC1,3.81% (inactive)
2,CC(=O)Nc1cccc(NC(=O)c2cnn(-c3ccccc3F)c2C(F)(F)F)c1C,9.39% (inactive)
3,COc1ccccc1CCNC(=O)CSc1ccc(-c2ccccn2)nn1,8.88% (inactive)
4,CC(C)(C)C(=O)N1CCC(C(=O)N2CCC(c3nc4ccccc4o3)CC2)CC1,0.769% (inactive)
5,CCN(CC(=O)Nc1cccc(S(=O)(=O)N2CCCCC2)c1)Cc1ccccc1,-5.08% (inactive)
6,CC(OC(=O)c1cccc(-n2cnnn2)c1)C(=O)Nc1ccc(N2CCOCC2)cc1 (centres undefined),6.53% (inactive)
7,COc1ccc(NC(=O)c2cnn3c2NC(C(=O)O)=CC3c2ccc(F)cc2)cc1 (centres undefined),18.2% (inactive)
8,CCNC(=O)c1nnc(C(=O)Nc2cccc(Cl)c2)s1,6.18% (inactive)
9,O=C(O)C(Sc1nc(-c2ccccc2)cc(C(F)(F)F)n1)c1ccccc1 (centres undefined),13.5% (inactive)
10,Cn1c(SCC(=O)Nc2cccc(F)c2)nc2c(=O)[nH]cnc21,11% (inactive)
11,CC(=O)c1c(C)[nH]c(C)c1C,-0.832% (inactive)
12,CCc1nc2nc(C)cc(Nc3ccc(F)c(Cl)c3)n2n1,-6.31% (inactive)
13,COc1cccc(CNC(C)C(=O)Nc2ccc(S(=O)(=O)N3CCCC3)cc2)c1 (centres undefined),-0.452% (inactive)
14,Cc1cc(-c2nc3ncccc3o2)ccc1NC(=O)CC12CC3CC(CC(C3)C1)C2,-0.587% (inactive)
15,CCN(CC(=O)Nc1ccc(S(=O)(=O)N2CCCC2)cc1)CC(=O)Nc1cccc(OC)c1,-38.2% (active)
16,O=C(COc1ccccc1F)OCc1cc(=O)n2nc(C3CCCCC3)sc2n1,-0.186% (inactive) and -35% (active)
17,CCN(CC)S(=O)(=O)c1ccc(C)c(NS(=O)(=O)c2cccc(C#N)c2)c1,-34.7% (active)
18,CC(C)CC(=O)Nc1ccc(N2CCCC2)cc1,39.8% (inactive)
19,O=[N+]([O-])c1cc(S(=O)(=O)Nc2cccc(Cl)c2)ccc1N=Nc1c(O)[nH]c2ccccc12,-42.1% (active)
20,O=c1[nH]c(=O)n(Cc2ccco2)c2c1C(C(F)(F)F)(C(F)(F)F)N=C(c1ccco1)N2,-12.6% (inactive)

row,Structure (SMILES),activity change
1,Cc1ccc(NC(=O)CN(C)C(=O)c2nc(-c3ccccc3)oc2C)cc1,-4.78% (inactive)
2,CCCOc1ccc(N2C(=O)CC(N(CCc3ccc(S(N)(=O)=O)cc3)C(C)=O)C2=O)cc1 (centres undefined),-18% (inactive)
3,Cc1ccc2oc(C(=O)Nc3ccccc3F)cc(=O)c2c1,7.9% (inactive)
4,Cc1ccc(-c2ccccc2N)cc1,-2.5% (inactive)
5,O=C(O)c1c(Br)c(Br)c(Br)c(Br)c1C1c2ccc(O)cc2Oc2cc(O)ccc21,-47.5% (active)
6,O=S(=O)(Cc1nnnn1-c1ccc(Br)cc1)c1ccc(F)cc1,-2.83% (inactive)
7,Cc1cc(C)c(S(=O)(=O)c2ccccc2)c(OC(=O)c2c(F)cccc2Cl)n1,-58% (active)
8,CCCc1cc(=O)oc2cc(OC(C)C(=O)Nc3cccc(C(C)=O)c3)ccc12 (centres undefined),1.35% (inactive)
9,O=C(COc1ccccc1C(=O)Nc1ccccc1)NC1CC1,2.72% (inactive)
10,CCOc1ccccc1NC(=O)Cc1c(C)[nH]n(-c2nc(-c3ccccc3)cs2)c1=O,-42.8% (active)
11,CC(=O)Nc1ccc(S(=O)(=O)NC2(C(F)(F)F)C(=O)Nc3c2c(=O)[nH]c(=O)n3Cc2ccccc2)cc1 (centres undefined),-3.74% (inactive)
12,c1coc(CNc2ccc3c(c2)ncn3C2CCCCC2)c1,13.3% (inactive)
13,Cc1ccccc1NC(=O)Cc1nnc(SCC(=O)c2ccc(C#N)cc2)n1C,2.1% (inactive)
14,Cc1ccccc1CC(=O)Nc1ccc(N2CCOCC2)c(Cl)c1,-4.8% (inactive)
15,CC(=O)c1ccccc1NC(=O)c1ccccc1Cc1ccccc1,-24.1% (inactive)
16,COCCCN(C)Cc1cccc(OC)c1,-1.41% (inactive)
17,O=C1CCCC2=C1C(c1ccc(C(=O)O)cc1)c1c([nH]n(-c3ccccc3)c1=O)N2 (centres undefined),14.2% (inactive)
18,FC(F)(F)c1ccc(Cl)c(N/N=C/c2c(Cl)cccc2Cl)c1,-0.292% (inactive)
19,COc1ccc(OC)c(C2C(C#N)=C(N)Oc3cc(O)ccc32)c1 (centres undefined),6.17% (inactive)
20,CCc1ccc(NC(=O)CSc2nccn2Cc2ccccc2OC)cc1,8.74% (inactive)

row,Structure (SMILES),activity change
1,O=C(Cc1c[nH]c2ccccc12)Nc1cc(F)cc(F)c1,0.607% (inactive)
2,CCOC(=O)C1=C(CN2CCN(C(=O)OC(C)(C)C)CC2)NC(=O)NC1c1ccccc1OCC (centres undefined),-21.6% (inactive)
3,CC/C(=C(/c1ccccc1)c1ccc(OCC[N+](C)(C)C)cc1)c1ccccc1,-30.9% (active)
4,CCN(CC)S(=O)(=O)c1ccc(C)c(NC(=O)COc2ccc(Br)cc2Cl)c1,-4.43% (inactive)
5,COc1ccc(Oc2c(C)oc3cc(OCC(=O)N4CCC(C(N)=O)CC4)ccc3c2=O)cc1,-1.42% (inactive)
6,CC(Sc1nc2cc(S(=O)(=O)N3CCCCC3)ccc2o1)C(=O)Nc1cccc(Cl)c1 (centres undefined),6.97% (inactive)
7,O=C(O)C(Br)Cc1ccc(Cl)cc1Cl (centres undefined),27.6% (inactive)
8,Cc1ccc(S(=O)(=O)N2CCN(C(=O)Cc3sc(C)nc3-c3ccc(F)cc3)CC2)c(C)c1,1.74% (inactive) and -33% (active)
9,COc1cccc(/C=N/NC(=O)c2[nH]nc3c2CCc2ccccc2-3)c1O,-78.6% (active)
10,O=C(CN1CCN(CC(=O)c2c[nH]c3ccccc23)CC1)NC1CC1,0.902% (inactive)
11,COc1cc(Cl)c(C)cc1NC(=O)C(C)N1CCN(CCc2ccccc2)CC1 (centres undefined),-11.8% (inactive)
12,Cc1cc(N2CCC(C)CC2)n2nc(-c3ccccc3)nc2n1,7.05% (inactive)
13,Clc1cc(Cl)c(N/N=C/c2ccc(Br)cc2)c(Cl)c1,1.46% (inactive)
14,COCCN1C(=O)C(=O)/C(=C(/O)c2ccc3c(c2)OCCO3)C1c1cccc(O)c1 (centres undefined),9.53% (inactive)
15,CCOc1ccccc1N(CC)C(=O)Cc1noc2ccccc12,1.93% (inactive)
16,Cn1c(=O)c2c(ncn2CC(=O)Nc2cccc(F)c2)n(C)c1=O,0.764% (inactive)
17,N#C/C(=C/c1ccccc1)c1ccc(C(F)(F)F)cn1,-3.61% (inactive)
18,NC(N)=Nc1ccc(F)cc1,0.928% (inactive)
19,Cc1ccc(C)c(N2CCN(C(=O)CCS(=O)(=O)c3cccc4nsnc34)CC2)c1,0.345% (inactive)
